Reference: the supplement of paper PMC13380429

Tested on: Vero E6 infected with SARS-CoV-2
Assay: inhibition of SARS-CoV-2 cytopathic effect; higher = more antiviral protection, active = above 15
Details: 48 h

Measured: inhibition of SARS-CoV-2 cytopathic effect

O=C(NC1CCNCC1)c1n[nH]cc1NC(=O)c1c(Cl)cccc1Cl
inactive: 1 nM -0.55% | 8.33 nM -2.6% | 100 nM -1.5% | 833.33 nM -1.53% | 10000 nM 2.5%

O=C(O)C1=CO[C@@H](O[C@@H]2O[C@H](CO)[C@@H](O)[C@H](O)[C@H]2O)[C@@H]2C(CO)=CC[C@H]12 [Geniposidic acid]
inactive: 1 nM -0.41% | 8.33 nM 3.01% | 100 nM 0.36% | 833.33 nM -1.23% | 10000 nM 1.07%

Cc1cc(O)c(-c2ccc([C@@H](C)CN)cc2)c2c1[nH]c(=O)c1sccc12
inactive: 1 nM -2.25% | 8.33 nM -1.13% | 100 nM -0.22% | 833.33 nM 3.77% | 10000 nM -23.9%

CNCCN(C)Cc1c[nH]nc1-c1ccc(O[C@H]2C[C@H](OCCC3CCOCC3)C2)cc1
inactive: 1 nM 0.46% | 8.33 nM -0.78% | 100 nM 4.05% | 833.33 nM 1.11% | 10000 nM 1.7%

O=C(O)CCc1nc(-c2ccccc2)c(-c2ccccc2)o1 [oxaprozin]
inactive: 1 nM -1.4% | 8.33 nM -2.65% | 100 nM -0.38% | 833.33 nM -0.99% | 10000 nM 0.84%

CCCCCOc1ccc(-c2ccc(-c3ccc(C(=O)N[C@H]4C[C@@H](O)[C@@H](O)NC(=O)[C@@H]5[C@@H](O)[C@@H](C)CN5C(=O)[C@H]([C@@H](C)O)NC(=O)[C@H]([C@H](O)[C@@H](O)c5ccc(O)cc5)NC(=O)[C@@H]5C[C@@H](O)CN5C(=O)[C@H]([C@@H](C)O)NC4=O)cc3)cc2)cc1 [anidulafungin]
inactive: 1 nM -3.73% | 8.33 nM 0.49% | 100 nM 1.56% | 833.33 nM 0.77% | 10000 nM -2.12%
